Source: PubChem BioAssay (NCATS)
Inconclusive results are not listed. Activity calls are given as the source filed them. The call rests on the fitted dose curve; in most records, active means well fitted inhibition curve with a large enough effect; inconclusive means small, poorly fitted or top-dose-only effect, or effect the other way; inactive means no such curve, though single readings can be large or run the other way.
On the % scale 0 is the no-effect control and ±100 the full control effect; potency means the concentration at half of the fitted maximal effect.

Assay: Quantitative high throughput screen for delayed death inhibitors of the malarial parasite plastid, 96 hour incubation (AID 488745); further: nearly all actives have a fitted effect of over 70% in size
Conditions: Plasmodium falciparum growth; series mostly up to 28.7 µM; activity change, negative = inhibition: at the top concentration
From the text: NIH Molecular Libraries Probe Production Network [MLPCN]
NIH Chemical Genomics Center [NCGC]
Assay Provider: David Fidock and Eric Ekland, Columbia University
The goal of this screen is to discover new antimalarial compounds that act by inhibiting the development of the apicoplast in the malarial parasite Plasmodium falciparum. The biochemical processes that make this organelle essential for erythrocytic stage parasites are not well understood. However, antibiotics such as azithromycin and tetracycline, which target the apicoplast translational machinery, have a potent antimalarial effect.
We have developed a cell-based assay that measures parasite growth based on the expression of an integrated copy of a firefly luciferase reporter. To detect small molecules that cause this 'delayed death' phenotype, erythrocytes infected with the luciferase-expressing parasites were incubated with compounds for either one or two generations, corresponding to 48 and 96 hours, respectively. Compounds that inhibit parasite growth in the second generation, but not the first, should be enriched in antimalarials that target the apicoplast. Growth inhibition is detected by a decrease in luciferase activity
Four microliters of culture medium (RPMI 1640 with 0.5% w/v Albumax (GIBCO), 24 mM sodium bicarbonate and 10 ug/mL gentamycin) were dispensed by a Multi-drop Combi into white solid 1536-well plates (Grenier) and 23 nL compound was added by a pin tool. Four microliters of infected erythrocytes (2% hematocrit, 0.1% parasitemia final concentration) in culture medium were dispensed and the plates incubated for 96 hours at 37 C in 5% CO2. Two microliters of luciferase detection reagent was added and luminescence was detected by a ViewLux (PerkinElmer) reader
In the case of `C[C@@H]1O[C@@H](O[C@H]2C[C@@H](O)[C@]3(CO)[C@H]4[C@H](O)C[C@]5(C)[C@@H](C6=CC(=O)OC6)CC[C@]5(O)[C@@H]4CC[C@]3(O)C2)[C@H](O)[C@H](O)[C@H]1O`, the “activity change, negative = inhibition” value is reported as 2.38% (inactive).
In the case of `CC[N+](CC)(CC)CC`, the Potency is reported as 4.15 µM (active).
For `NCC(O)c1ccc(O)cc1` (stereo not given), the “activity change, negative = inhibition” value was 12.1% (inactive).
With `CN1C[C@H](CNC(=O)OCc2ccccc2)C[C@@H]2c3cccc4c3c(cn4C)C[C@H]21` the Potency was 3.29 µM (active).
In the case of `CCCN1CCC[C@@H]2Cc3nc(N)ncc3C[C@H]21`, the “activity change, negative = inhibition” value is reported as 8.79% (inactive).
In the case of `O=C1NCN(c2ccccc2)C12CCN(CC1COc3ccccc3O1)CC2` (stereo not given), the “activity change, negative = inhibition” value is reported as 18.5% (inactive).
For `O=c1[nH]cc(F)c(=O)[nH]1`, the Potency was 9.28 µM (active).
For `CC(CCc1ccccc1)NC(C)C(O)c1ccc(O)cc1` (stereo not given), the “activity change, negative = inhibition” value was 2.53% (inactive).
In the case of `NN=C(N)N`, the Potency is reported as “inactive”.
In the case of `COC[C@H]1OC(=O)c2coc3c2[C@@]1(C)C1=C(C3=O)C2CCC(=O)[C@@]2(C)C[C@H]1OC(C)=O` (stereo not given in full), the Potency is reported as 8.28 µM (active).
With `CC(=O)[C@H]1CC[C@H]2[C@@H]3CC[C@H]4C[C@H](O)CC[C@]4(C)[C@H]3C(=O)C[C@]12C` the “activity change, negative = inhibition” value was -1.72% (inactive).
In the case of `CCC1(C2=NCCN2)Cc2ccccc2O1` (stereo not given), the “activity change, negative = inhibition” value is reported as -11.4% (inactive).
In the case of `O=c1c(O)c(-c2ccc(O)c(O)c2)oc2cc(O)cc(O)c12`, the Potency is reported as 10.4 µM (active).
In the case of `Cc1ncc(CNC(=O)N(CCCl)N=O)c(N)n1`, the “activity change, negative = inhibition” value is reported as -1.51% (inactive).
In the case of `Nc1ccncc1`, the “activity change, negative = inhibition” value is reported as 7.35% (inactive).
In the case of `CNCC(O)c1ccc(O)cc1` (stereo not given), the “activity change, negative = inhibition” value is reported as -21.1% (inactive).
In the case of `c1ccc2c(c1)OCC(C1=NCCN1)O2` (stereo not given), the “activity change, negative = inhibition” value is reported as -15.6% (inactive).
In the case of `COc1ccc(Cc2nccc3cc(OC)c(OC)cc23)cc1OC`, the “activity change, negative = inhibition” value is reported as -29.5% (inactive).
For `NCC1(CC(=O)O)CCCCC1`, the “activity change, negative = inhibition” value was 22.2% (inactive).
With `NCC(CC(=O)O)c1ccc(Cl)cc1` (stereo not given) the “activity change, negative = inhibition” value was 16.4% (inactive).
For `CCCC(C)(COC(N)=O)COC(=O)NC(C)C` (stereo not given), the “activity change, negative = inhibition” value was -28.1% (inactive).
With `c1ccc(C2CC2)c(OCC2=NCCN2)c1` the “activity change, negative = inhibition” value was -2.5% (inactive).
For `CC[N+](C)(C)c1cccc(O)c1`, the Potency was 0.0059 µM (active).
With `O=c1[nH]c2ccccc2n1CCCN1CCC(n2c(=O)[nH]c3cc(Cl)ccc32)CC1` the Potency was 1.17 µM (active).
With `CN(C)C(=O)C(CCN1CCC(O)(c2ccc(Cl)cc2)CC1)(c1ccccc1)c1ccccc1` the Potency was 7.38 µM (active).
For `COc1ccccc1N1CCNCC1`, the “activity change, negative = inhibition” value was 2.71% (inactive).
With `O=c1[nH]c2ccccc2n1C1CCN(CCCC(c2ccc(F)cc2)c2ccc(F)cc2)CC1` the Potency was 10.4 µM (active).
With `Fc1ccc(C(OCCN2CCN(CCCc3ccccc3)CC2)c2ccc(F)cc2)cc1` the “activity change, negative = inhibition” value was -96.2% (inactive).
In the case of `OCCN1CCN(CCCN2c3ccccc3Sc3ccc(C(F)(F)F)cc32)CC1`, the Potency is reported as 3.29 µM (active).
In the case of `CCn1cc(C(=O)O)c(=O)c2ccc(C)nc21`, the “activity change, negative = inhibition” value is reported as 24.7% (inactive).
